From PubChem BioAssay AID624125 (The Scripps Research Institute Molecular Screening Center, 2012)
Screen size: about 360,000 compounds; about 2,600 (0.72%) were called active. This excerpt belongs to a sample that is enriched for actives. A number with no mark means an inactive call.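 How the source made its calls: active means inhibition above its plate's cutoff, the mean inhibition of sample wells plus 3 SD (cut at about 27% in these data); inactive means the rest.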

biological target: Muscarinic acetylcholine receptor M4 (Homo sapiens) (UniProt P08173); assay: human M4 muscarinic receptor antagonists, primary screen, CHO cells, Fluo-8 calcium fluorescence (AID 624125); conditions: CHO-hM4 cells, ACh EC80, Fluo-8 calcium fluorescence; at 3 µM; active compounds read high;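 further: 0% = acetylcholine EC80 with DMSO and 100% = DMSO without agonist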
Sequence (P08173 whole entry, looked up): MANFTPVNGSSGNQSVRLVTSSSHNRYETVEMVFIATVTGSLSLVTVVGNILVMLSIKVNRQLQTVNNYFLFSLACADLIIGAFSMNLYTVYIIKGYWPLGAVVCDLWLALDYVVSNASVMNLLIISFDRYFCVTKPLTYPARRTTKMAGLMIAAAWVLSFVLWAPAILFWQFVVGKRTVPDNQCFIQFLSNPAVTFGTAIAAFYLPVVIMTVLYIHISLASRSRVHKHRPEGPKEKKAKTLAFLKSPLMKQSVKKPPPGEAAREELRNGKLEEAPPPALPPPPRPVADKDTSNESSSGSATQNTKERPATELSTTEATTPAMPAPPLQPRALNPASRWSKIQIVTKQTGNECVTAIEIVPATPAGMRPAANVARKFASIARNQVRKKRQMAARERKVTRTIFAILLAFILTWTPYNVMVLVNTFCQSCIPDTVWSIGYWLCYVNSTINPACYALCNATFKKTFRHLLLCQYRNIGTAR

In order of rising inhibition:
1. CCC(=O)c1ccc(OCC(=O)N(CC)CC2COc3ccccc3O2)cc1 (configuration not stated)  -18.3%
2. O=[N+]([O-])c1cc(S(=O)(=O)CCCN2CCOCC2)ccc1F  -17.3%
3. COc1ccc(CCN2C(=O)N(c3ccc(OC)cc3)C(=O)C2CC(=O)Nc2ccc(OC)cc2)cc1 (configuration not stated)  -16.8%
4. CCC(CC)C(C(=O)NC1CCCC1)N1CCN(c2cc(C)nc3ccccc23)CC1 (configuration not stated)  -16.6%
5. CN(C)c1ccc(CSc2ccccc2)cc1  -16.2%
6. CCCC(=O)Nc1ncnc2c1ncn2[C@@H]1O[C@@H]2OP(=O)(O)OC[C@H]2[C@H]1OC(=O)CCC  -12.4%
7. O=C1Nc2c(Br)cc(Br)cc2C1(O)N1CCOCC1 (configuration not stated)  -12%
8. COC(=O)[C@]12CCCCC=C1N(Cc1ccccc1)C(=O)[C@H](CC(=O)NCc1ccc(C)o1)C2  -11.9%
9. Cc1c([N+](=O)[O-])c(N)nn1C  -10.8%
10. CC(C)c1ccc(OCC(O)CN2CCN(c3ccccn3)CC2)cc1 (configuration not stated)  -9.52%
11. COC(=O)c1ccccc1NC(=O)C1CC(=O)N(c2ccc(OC)cc2)C1 (configuration not stated)  -8.44%
12. CN(Cc1cc2cc(F)ccc2[nH]1)Cc1nc(-c2cnccn2)no1  -8.36%
13. O=C(Nc1ccc(F)cc1)C1CCN(C(=O)c2ccc([N+](=O)[O-])cc2)CC1  -7.19%
14. COc1cccc(/C=C/C(=O)OCC(=O)N2CCCc3ccccc32)c1  -7.08%
15. CC(C)(C)C(=O)COC(=O)c1cc(S(=O)(=O)N2CCCCC2)ccc1N1CCOCC1  -6.6%
16. O=C(NCc1ccccc1)[C@H]1C[C@@H]1[C@H](NP(=O)(c1ccccc1)c1ccccc1)c1ccccc1  -6.36%
17. C[N+]1(CC(O)COc2ccccc2)CCN(C(=O)c2ccc([N+](=O)[O-])cc2)CC1 (configuration not stated)  -5.14%
18. COc1ccc(CN2CC(C(=O)NCCc3ccc(Cl)cc3)CC2=O)cc1 (configuration not stated)  -3.66%
19. Cc1n[nH]c(=O)c2c(NC(=O)CSc3cc(Cl)ccc3Cl)oc(C)c12  -3.66%
20. CC1(C)Cc2cccc(OCC(=O)N3CCN(c4ccc([N+](=O)[O-])cc4)CC3)c2O1  -2.84%
21. COc1ccc(C(CCN(Cc2ccc(OC)c(OC)c2)C(=O)CCl)c2ccccc2)cc1 (configuration not stated)  -0.52%
22. COc1cccc(CNC(=O)CCC2CCCN(C(=O)c3cc(C)[nH]n3)C2)c1 (configuration not stated)  -0.4%
23. CC1=NN(c2cccc(Cl)c2)C(=O)C12CC(C)=C(C)CS2 (configuration not stated)  -0.34%
24. CCc1cccc(NC(=O)COC(=O)c2cc(=O)c3ccccc3o2)c1  -0.31%
25. O=C(Nc1c2c(nn1-c1ccc(F)cc1)CS(=O)C2)C12CC3CC(CC(C3)C1)C2 (configuration not stated)  -0.1%
26. CCOc1cc(CNCc2ccccn2)ccc1OCC(=O)NC(C)(C)C  1%
27. CCn1ccnc1CN(C)Cc1nc(-c2ccc3c(c2)OCO3)no1  1.6%
28. CCN(CC)c1ccc(NC(=O)c2ccc(Cl)nc2)cc1  1.79%
29. CCNC(=S)N(CCN(CC)CC)Cc1cc2cc3c(cc2[nH]c1=O)OCO3  1.79%
30. COc1ccc2[nH]c3c(C)c4cc[n+](C)cc4c(C)c3c2c1  1.89%
31. COc1ccc(C(=O)OCC(=O)NCCCc2ccccc2)cc1OC  2.28%
32. CCNc1nc(Oc2ccc(C(=O)OC)cc2)nc(N2CCOCC2)n1  2.43%
33. Cn1c(=O)c2c(SCC(=O)NCC3CCCO3)nc(CC(C)(C)C)nc2n(C)c1=O (configuration not stated)  2.72%
34. O=C(COc1ccc(F)cc1Br)NCC1COc2ccccc2O1 (configuration not stated)  3.31%
35. O=C1C(=O)N(CCCO)C(c2ccccc2)/C1=C(\O)c1ccc(Br)cc1 (configuration not stated)  3.51%
36. CC1Cc2[nH][nH]c(=O)c2C(C2CCCC2)O1 (configuration not stated)  3.85%
37. O=c1[nH]c(=O)n(Cc2ccco2)c2c1C(C(F)(F)F)(C(F)(F)F)N=C(c1ccco1)N2  4%
38. CCCS(=O)(=O)Nc1ccc(-c2cn3c(n2)SCC3)cc1  4.45%
39. CCOC(=O)C1C(c2ccc(O)cc2)NC(=O)NC1(O)C(F)(F)F (configuration not stated)  5.66%
40. CC(OC(=O)c1ccc(NS(=O)(=O)c2ccc3[nH]c(=O)[nH]c3c2)cc1)C(=O)Nc1cccc(Cl)c1Cl (configuration not stated)  5.91%
41. CCN(CC(=O)Nc1ccc(OC)cc1)C(=O)c1ccc(=O)n(Cc2ccccc2)n1  6.9%
42. COc1cccc(CNC(=O)CCC2CCCN(Cc3ccc(OC(F)F)cc3)C2)c1 (configuration not stated)  8.05%
43. CCN(Cc1ccccc1)C(=O)CSc1nc(C)cc2c1C(=O)OC2  8.21%
44. CN(CCc1ccccn1)C(=O)c1ccc(OC2CCN(Cc3ccccn3)CC2)cc1  10.3%
45. CC(=O)OC(COc1ccc(F)cc1)Cn1cnc2ccccc21 (configuration not stated)  11.2%
46. COc1cccc(OCC(=O)NNC(=O)c2cnccn2)c1  12.6%
47. OC[C@@H]1CN(Cc2ccc(-c3ccccc3)cc2)C[C@H](n2cnc3c(NC4CCCC4)ncnc32)O1  19.1%

In the case of `CN(CCc1ccccn1)C(=O)CCC1CCCN(Cc2ccccc2OC(F)F)C1` (configuration not stated), the inhibition is reported as 31.4% (active).
With `CC(C)c1ccc(OCC(O)Cn2cnc3ccccc32)cc1` (configuration not stated) the inhibition was 32% (active).
In the case of `CCN(CCCCOC(=O)c1ccc(OC)c(OC)c1)C(C)Cc1ccc(OC)cc1` (configuration not stated), the inhibition is reported as 61.6% (active).
With `COc1ccccc1C1SCCN1C(=O)c1ccc([N+](=O)[O-])cc1` (configuration not stated) the inhibition was 57% (active).
In the case of `O=C(c1cccs1)C1C(c2ccc(Br)cc2)NC(=S)NC1(O)C(F)(F)F` (configuration not stated), the inhibition is reported as 77.3% (active).
For `CN(Cc1nc(-c2cnccn2)no1)Cc1n[nH]c2c1CCCCC2`, the inhibition was 37.3% (active).
In the case of `CCN(CC)c1ccc(/C=N/NC(=O)c2cnccn2)c(O)c1`, the inhibition is reported as 33.1% (active).
In the case of `Nc1c(C(=O)c2cccs2)sc2nsc(SCCN3CCCCC3)c12`, the inhibition is reported as 42% (active).
With `CN(C)c1ccc(/C=C2\NC(=S)N(Cc3ccccc3)C2=O)cc1` the inhibition was 44.5% (active).
For `c1ccc2c(c1)OCC(CNc1ncnc3nc[nH]c13)O2` (configuration not stated), the inhibition was 65.3% (active).
